According to PubChem BioAssay (Tox21):
Inconclusive results are not listed. Where a call stands in place of a potency, no number is given. Calls of active or inactive are those of the source. Calls come from the whole dose curve; as a rule, active = well fitted activation curve with a large enough effect in the repeat runs; inconclusive = weak or mixed curves; inactive = no such curve, though single readings can be large or run the other way.

Molecular target: Nuclear receptor subfamily 1 group I member 3 (Homo sapiens) (UniProt Q14994)
Sequence (Q14994 whole entry, looked up): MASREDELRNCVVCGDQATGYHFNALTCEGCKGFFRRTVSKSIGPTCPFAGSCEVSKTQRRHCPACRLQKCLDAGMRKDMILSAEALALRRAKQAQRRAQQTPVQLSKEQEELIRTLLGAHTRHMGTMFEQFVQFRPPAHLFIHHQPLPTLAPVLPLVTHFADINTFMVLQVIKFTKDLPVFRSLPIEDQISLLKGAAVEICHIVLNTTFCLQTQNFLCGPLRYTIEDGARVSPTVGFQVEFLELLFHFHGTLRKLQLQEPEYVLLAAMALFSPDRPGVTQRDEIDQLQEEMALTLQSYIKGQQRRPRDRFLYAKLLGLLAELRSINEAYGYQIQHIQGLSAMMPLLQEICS
Assay: qHTS assay to identify small molecule agonists of the constitutive androstane receptor (CAR) signaling pathway (AID 1224839); note: nearly all actives have a fitted effect of over 15% in size;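 for activation: HepG2 cells stably carrying human CAR and a CYP2B6 luciferase reporter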
Conditions: HepG2 hCAR CYP2B6-luciferase, agonist mode, 24 h; series mostly up to 92.4 µM
Procedure, shortened: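 Cells were plated and incubated 4 hrs, then dosed with compounds at 15 concentrations. PK11195 was added to 0.75 uM final. After 24 hrs at 37 C, luciferase luminescence was measured.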
Potency is the fitted concentration of half-maximal effect.

Row | SMILES | Potency
1 | CC(c1ccc(O)cc1)(c1ccc(O)cc1)c1ccc(O)cc1 | inactive
2 | Nc1ccc([N+](=O)[O-])cc1[N+](=O)[O-] | inactive
3 | CC[C@H]1C[C@H]2[C@@H]3CCC4=CC(=O)CC[C@@H]4[C@H]3CC[C@]2(C)[C@H]1O | inactive
4 | CO/C=C(/C(=O)OC)c1ccccc1COc1cccc(C(F)(F)F)n1 | 3.85 µM (active)
5 | COc1nn(CSP(=S)(OC)OC)c(=O)s1 | 54.5 µM (active)
6 | COC(=O)C(C)N(C(=O)Cc1ccccc1)c1c(C)cccc1C (stereo unspecified) | 9.69 µM (active)
7 | N#CCC#N | inactive
8 | O=C(O)C1(c2ccc3c(c2)OC[C@H](Cc2ccc(-c4ccccc4)cc2)[C@H]3O)CCCC1 | inactive
9 | C(=NC1CCCCC1)=NC1CCCCC1 | inactive
10 | Clc1ccc(C(OCCN2CCCCC2)c2ccccc2)cc1 (stereo unspecified) | inactive
11 | Clc1ccc(C2(Cn3cncn3)CC(Br)CO2)c(Cl)c1 (stereo unspecified) | 60.8 µM (active)
12 | CC1(C)CCC(Cc2ccc(Cl)cc2)C1(O)Cn1cncn1 (stereo unspecified) | inactive
13 | CS/C(C)=N/OC(=O)N(C)SN(C)C(=O)O/N=C(\C)SC | inactive
14 | CCOP(=O)(OCC)O/C(=C/Cl)c1ccc(Cl)cc1Cl | 27.3 µM (active)
15 | CN1C[C@H](CNC(=O)OCc2ccccc2)C[C@@H]2c3cccc4c3c(cn4C)C[C@H]21 | inactive
16 | O=C1C(=O)c2cccc3cccc1c23 | 61.1 µM (active)
17 | CC(=O)c1cc2c(cc1C)C(C)(C)C(C)CC2(C)C (stereo unspecified) | 24.3 µM (active)
18 | CCO[C@H]1O[C@@H]2OC3(C)CC[C@H]4[C@H](C)CC[C@@H]([C@H]1C)[C@@]24OO3 | 4.22 µM (active)
19 | N#Cc1cc(I)c(O)c(I)c1 | inactive
20 | CCCCc1c(C)nc(NCC)nc1OS(=O)(=O)N(C)C | 21.7 µM (active)
21 | CC1CC(CC2CCC(N)C(C)C2)CCC1N (stereo unspecified) | inactive
22 | NS(=O)(=O)C(F)(F)C(F)(F)C(F)(F)C(F)(F)C(F)(F)C(F)(F)C(F)(F)C(F)(F)F | inactive
23 | Oc1ccc(Cl)c(Cl)c1Cl | inactive
24 | II | inactive
25 | O=S1OC[C@@H]2[C@H](CO1)[C@]1(Cl)C(Cl)=C(Cl)[C@@]2(Cl)C1(Cl)Cl (stereo partly specified) | 27.3 µM (active)
26 | O=C1NCN(c2ccccc2)C12CCN(CCCOc1ccc(F)cc1)CC2 | inactive
